The sample as a whole holds a higher share of hits than the screen did.
Giardia FBPA inh = qHTS Assay for Inhibitors of Fructose-1,6-bisphosphate Aldolase from Giardia Lamblia; A8B2U2; purified Giardia FBPA; Potency, µM (series often up to 59.6 µM), without a hit: at the highest dose activity, negative = inhibition, most hits filed as inhibitors; 0.71% of 290,000 active; also: potency is read from the fitted curve at half-maximal effect; % is scaled to controls: 0 for no effect and ±100 for the full control effect; nearly all actives have a fitted effect of over 55% in size
Target sequence (A8B2U2 whole entry, looked up): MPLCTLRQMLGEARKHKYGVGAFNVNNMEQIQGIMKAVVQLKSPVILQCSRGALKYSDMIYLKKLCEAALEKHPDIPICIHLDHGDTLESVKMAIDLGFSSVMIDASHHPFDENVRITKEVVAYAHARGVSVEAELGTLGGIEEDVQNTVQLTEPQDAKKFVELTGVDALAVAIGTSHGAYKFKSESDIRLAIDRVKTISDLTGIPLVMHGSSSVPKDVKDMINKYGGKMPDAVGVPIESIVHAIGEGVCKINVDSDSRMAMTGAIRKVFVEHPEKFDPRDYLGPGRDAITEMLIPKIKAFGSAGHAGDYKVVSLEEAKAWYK
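Giardia FBPA (40 nM reagent) was preincubated 10 min at RT with compound (up to 57.5 uM final), then substrate plus GAPDH/TPI/NAD/arsenate coupling system with diaphorase/resazurin was added; resorufin fluorescence (525/598 nm) was read after 20 min.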
Tb PYK inh = qHTS of Trypanosoma Brucei Inhibitors; 0.12% of 410,000 active; pyruvate kinase (Trypanosoma brucei), Q57TT1; TbPYK enzyme, Kinase-Glo Plus ATP luminescence, 45 min; Potency, µM (highest dose often 76.8 µM), without a hit: at the highest dose activity, negative = inhibition, actives largely listed as inhibitors; AID 624173, 2012; also: potency is read from the fitted curve at half-maximal effect; % is scaled to controls: 0 for no effect and ±100 for the full control effect; nearly all actives have a fitted effect of over 50% in size
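Luminescent Kinase-Glo Plus end-point after 45 min room-temperature reaction of T. brucei pyruvate kinase started with 130 uM ADP (final). Buffer TEA 50 mM pH 7.2 with KCl, MgCl2, BSA, Tween-20; titration-based qHTS with fitted concentration-effect curves.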
Shiga inhibitor = A qHTS for Small Molecule Inhibitors of Shiga Toxin. Vero cells, Shiga toxin protein synthesis inhibition reporter. inhibition, % at 38.7 µM. 9.2% of 290,000 active; in the data active = inhibition mostly above about 28%, no sharp cut-off; inactive = mostly below about 43%; also: 0% is about no effect
LmPK inhibitor = qHTS Assay for Inhibitors of Leishmania Mexicana Pyruvate Kinase (LmPK); Q27686; purified LmPK, Kinase-Glo ATP luminescence, 1 h; Potency, µM (series often up to 57.5 µM), inactives show at the highest dose activity change, negative = inhibition, actives largely listed as inhibitors; 0.37% of 290,000 active; AID 1721, 2009; also: potency is read from the fitted curve at half-maximal effect; % is scaled to controls: 0 for no effect and ±100 for the full control effect
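Kinase-Glo luminescence read after 1 h RT reaction of 0.1 nM LmPK with 0.5 mM PEP and 0.1 mM ADP. Activity scaled between uninhibited and enzyme-free controls.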
CHX counter = Cycloheximide Counterscreen for Small Molecule Inhibitors of Shiga Toxin; 12% of 300,000 active; AID 2314, 2010; max response, %; cell reporter, cycloheximide protein synthesis inhibition counterscreen; in the data active = max response mostly above about 13%, no sharp cut-off; inactive = mostly below about 14%; also: read at 38.3 µM for the half of the compounds with a filed dose; 0% is about no effect
Sm TGR inh = qHTS Assay for the Inhibitors of Schistosoma Mansoni Peroxiredoxins; Schistosoma mansoni thioredoxin glutathione reductase (TGR), Q962Y6; 3% of 360,000 active; purified TGR, DTNB reduction, TNB absorbance 405 nm; Potency, µM (doses to about 114 µM), for the others: at the top dose activity change, negative = inhibition, usual class: inhibitors; also: potency is read from the fitted curve at half-maximal effect; % is scaled to controls: 0 for no effect and ±100 for the full control effect; nearly all actives have a fitted effect of over 60% in size
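TGR 20 nM + NADPH 100 uM (dispensed conc.), cpd preinc 15 min RT; start with NADPH (500 uM addition) then DTNB (15 mM addition). Kinetic TNB absorbance, 405 nm filter. Four-parameter Hill fit across titration.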
Starred values were filed as active, the others as inactive; ? = inconclusive; nt = no result shown; + = active, no number; [ ] = another dose, or the depositor's remark. Unless noted, calls follow the shape of the dose curve; as a rule, active = well fitted curve in the direction sought with a large enough effect; inconclusive = small, poorly fitted or top-dose-only effect, or another doubt; inactive = no such curve, though single readings can be large; an effect the other way counts as inactive or inconclusive.

SMILES	Giardia FBPA inh	Tb PYK inh	Shiga inhibitor	LmPK inhibitor	CHX counter	Sm TGR inh
COc1ccc(OC)c(S(=O)(=O)N2Cc3ccccc3CC2C(=O)Nc2ccc(C(C)=O)cc2)c1 (stereo not drawn)	nt	-6%	nt	nt	nt	-7%
CC1(c2nnc(Cc3ccccc3)o2)CC(c2ccccc2[N+](=O)[O-])=NO1 (stereo not drawn)	nt	-16%	nt	nt	nt	3.2µM*
Cc1ccc2c(c1)sc(-c1ccc(N(C)C)cc1)[n+]2C	-16%	-5%	+	4%	77*	-1%
C/C(N)=C(/C#N)C(=O)COC(=O)c1cccc(O)c1	-1%	-7%	97*	-2%	17	-5%
CC(C)NC(=O)COC(=O)/C=C/c1ccco1	4%	1%	3	-1%	-1	50µM*
CCCCOc1ccc2c(c1)C(=O)c1cc(O)ccc1-2	-16%	2%	93*	3%	29*	0%
O=C(Nc1nc2ccc(F)cc2s1)c1cccs1	4%	-2%	126*	-30%	50*	2%
CC(O)(c1ccc(Cl)cc1)C(c1ccccc1)c1ccccn1 (stereo not drawn)	nt	0%	nt	nt	nt	nt
Cc1cc(C(=O)Nc2nnc(C(F)(F)F)s2)cs1	?	2%	9	1%	18*	9%
Cc1ccc(NC(=S)NC(=O)C2CCCC2)c(Br)c1	nt	2%	nt	nt	nt	nt
COc1cccc(N2CC(O)=C(c3ccccc3)C2=N)c1	1%	-6%	-10	-3%	-2	-1%
C/C=C(/CC[C@@H](C)[C@H]1CCC2C3=CC[C@H]4[C@H](C)[C@@H](O)CC[C@]4(C)C3CC[C@@]21C)C(C)C (stereo partly drawn)	6%	0%	7	nt	-2	nt
CCOC(=O)N1CCN(Cc2nc3cc(NC(=O)c4ccc(F)cc4)ccc3n2C(C)C)CC1	nt	-1%	nt	nt	nt	-3%
CC1(C(=O)O)CCC2(C)CCC3(C)C(=CC(=O)C4C5(C)CCC(O)C(C)(C)C5CCC43C)C2C1 (stereo not drawn)	nt	-10%	nt	nt	nt	nt
Cc1ccc(C2=NN(C(=O)CNCCO)C(c3cccs3)C2)cc1 (stereo not drawn)	nt	-4%	47	9%	42*	-17%
S=C(NCCc1ccccn1)Nc1cccc(Cl)c1	-3%	-4%	18	4%	10	-10%
CCN(CC)c1ccc(/C=C(\C#N)C(=O)c2ccc(Br)cc2)cc1	0%	0%	-3	-3%	20*	-5%
CCn1c(-c2ccco2)nc2ccccc21	-5%	-7%	77*	-7%	26*	32µM*
N#Cc1cnc(Nc2ccc(F)cc2)nc1N	0%	-4%	33	-4%	24*	2%
Cc1nn(C)c(C)c1C(C)NC(=O)c1cc(COc2ccc(F)c(F)c2)on1 (stereo not drawn)	nt	-7%	47*	-6%	33*	-6%
CC(C)C(NC(=O)OCc1ccccc1)C(=O)OCC(=O)N1CCCCC1 (stereo not drawn)	3%	2%	69*	-2%	44*	13%
O=C(NC1CCCCCC1)c1ccc2c(c1)sc1nc(-c3ccc(F)cc3)cn12	nt	4%	nt	nt	nt	-22%
O=c1[nH]c(-c2ccccc2)ncc1Oc1ccccc1	nt	-13%	nt	nt	nt	nt
Cc1ccc(C(=O)CCNc2ccc(Br)cc2)o1	2%	1%	62*	-3%	27*	?
COc1cc(SC)ccc1C(=O)Nc1ccon1	1%	-11%	60*	-3%	34*	4%
SMILES	Giardia FBPA inh	Tb PYK inh	Shiga inhibitor	LmPK inhibitor	CHX counter	Sm TGR inh
COc1cccc(OCC(=O)Nc2nnc3n2CCS3)c1	nt	-3%	nt	nt	nt	2%
COc1ccccc1C(=O)N1CCC(c2noc(-c3ccc(S(=O)(=O)N4CCCC4)cc3)n2)CC1	nt	-2%	nt	nt	nt	6%
Nc1nnnn1/N=C/c1cc(Cl)ccc1O	1%	2%	16	-2%	-1	-8%
O=C(NCCCc1nc2ccccc2n1Cc1ccccc1Cl)c1ccco1	nt	-3%	nt	nt	nt	0%
O=C(Nc1nnc(-c2cccs2)s1)c1cccc(F)c1	0%	5%	59*	0%	19*	5%
O=C(Nc1nnc(-c2ccccc2F)s1)C1CCCO1 (stereo not drawn)	-13%	-13%	64*	-6%	39*	0%
COc1cc2[nH]c3c(=O)n4c(nc3c2cc1OC)SCCC4	-9%	-4%	31*	-1%	25*	14%
O=C(NCCCN1CCCC1=O)Nc1ccc([N+](=O)[O-])cc1	-2%	-1%	43	0%	18*	8%
CCCOc1cc(N)ccc1C(=O)OCCN(CC)CC	-3%[21.7 µM]	-4%	nt	nt	nt	-7%
COc1ccc(C(=O)OC/C(O)=C(\C#N)c2nc3ccccc3[nH]2)cc1S(=O)(=O)N1CCOCC1	0%	-4%	21	1%	-1	-7%
C/C(=N/NC(=O)c1ccccc1O)c1ccc(N2C(=O)C3CCCCC3C2=O)cc1 (stereo not drawn)	-3%	2%	56*	-2%	22*	11%
FC(F)(F)c1cccnc1Oc1ccc(C2=NCCS2)cc1	-5%	1%	59*	-3%	30*	11%
CS(=O)(=O)N1CCN(c2nc3ccccc3s2)CC1	0%	-2%	11	1%	12*	-2%
O=C(CSc1nc2ccccc2[nH]1)N/N=C/c1ccncc1	-9%	3%	16	-4%	6	11%
COc1ccc(CSc2nnc(N)s2)cc1F	3%	8%	86*	1%	43*	-3%
CC(C)c1ccc(OCc2ccc(C(=O)NN3CCN(C)CC3)o2)cc1	-1%	-13%	170*	-2%	79*	-11%
C/C(=N\NC(=O)C(O)c1ccccc1)c1ccc(Cl)s1 (stereo not drawn)	3%	-5%	-9	0%	-2	-4%
CC(=O)NC(=S)Nc1ccc(NC(=O)c2cccs2)cc1	-4%	-7%	32*	-5%	28*	-30%
Cc1cccc(OCCn2c(-c3ccco3)nc3ccccc32)c1	nt	0%	23	-1%	26*	?
COc1ccc(NC(=O)c2cc(-c3cc(OC)c(OC)c(OC)c3)nc3ccccc23)cc1OC	-5%	0%	19	-2%	8	-5%
CC(=O)c1cccc(NC(=O)CCn2nc(C)c(S(=O)(=O)N(C)C)c2C)c1	nt	0%	nt	nt	nt	-11%
OC[C@H](O)[C@H](O)[C@@H](O)[C@@H](O)[C@@H]1SC(c2ccccc2)=NN1c1ccccc1	-20%	-7%	-8	3%	3	?
Cc1ccc2nc(-c3ccc(Cl)c(NC(=O)c4ccc5c(c4)OCCO5)c3)oc2c1	nt	-2%	nt	nt	nt	8%
